High-throughput results: PubChem, several laboratories
Hits are enriched below; roughly 3.2% of the tested compounds scored in any of these assays.
PrPC TRFRET: cell surface PrPC inhibition, primary TR-FRET screen | P04156 | TR-FRET read-out | inhibition, % at 13.8 µM | actives 0.43% (n = 370,000) | AID 720596; in the data active = inhibition above about 24%
Mtb FBA inh: Mtb fructose-bisphosphate aldolase inhibition; P9WQA3; purified M. tuberculosis FBA, fluorescence read-out; inhibition, % at 1 µM; actives 2.3% (n = 360,000); AID 588726; in the data active = inhibition above about 27%
GDH-TPI inh: inhibits GDH-TPI coupling enzymes, artifact for Mtb FBA screen | GDH-TPI coupled enzyme counterscreen, NADH absorbance | actives 1.2% (n = 360,000) | inhibition, % at 4.8 µM | AID 588335; in the data active = inhibition above about 30%
Yp Topo-I inh: Y. pestis Topo-I inhibition via cleavage products; actives 0.064% (n = 360,000); AID 504884; activity, % at 10 µM; Y. pestis Topo-I cleavage product accumulation, plate reader; in the data active = activity above about 50%, passing the limit was not always enough
TcdB GH inh: TcdB glycohydrolase inhibition | actives 0.24% (n = 350,000) | inhibition, % at 9.99 µM | P18177 | TcdB glycohydrolase enzymatic assay, plate reader | AID 652162; in the data active = inhibition above about 10%
A number is an active result; 0 = inactive; - = no result shown; + = active, no number; ! = a repeat was not active.

SMILES | PrPC TRFRET | Mtb FBA inh | GDH-TPI inh | Yp Topo-I inh | TcdB GH inh
CO[C@@H]1CN(C)C(=O)c2ccc(NC(=O)c3cccc(F)c3)cc2OC[C@H](C)N(C(C)=O)C[C@@H]1C | - | - | - | - | 0
Cc1noc(C)c1NC(=O)N(C)C[C@@H]1Oc2ccc(NC(=O)CCC(F)(F)F)cc2CC(=O)N([C@H](C)CO)C[C@H]1C | - | - | - | - | 0
O=C(NC1CCCC1)[C@H]1[C@H](CO)[C@H]2Cn3c(ccc(C4=CCCC4)c3=O)[C@@H]1N2C(=O)c1ccccc1 | - | - | - | - | 0
Cc1ccsc1/C=N/NC(=O)c1nnn(-c2nonc2N)c1-c1ccc2c(c1)OCO2 | 0 | 0 | 32.3 | 0 | 0
COc1ccc(C(=O)NC(C(=O)NCc2ccccc2OC)C(C)C)cc1 (stereo unspecified) | 0 | 0 | 0 | 0 | 14.7
COC(=O)c1nn(-c2ccc3c(c2)OCO3)cc1O | 0 | 0 | 0 | 0 | -
CC(=O)N1[C@@H]2c3ccc(C4=CCCCC4)c(=O)n3C[C@H]1[C@H](CO)[C@H]2C(=O)N[C@@H](C)c1ccccc1 | - | - | - | - | 0
COc1ccc(/C=C/c2nc(C#N)c(NCCN(C)C)o2)cc1OC | 0 | 0 | 0 | 0 | 0
NC(=O)N/N=C/c1ccc(-c2ccc([N+](=O)[O-])cc2)o1 | 0 | 0 | 0 | 0 | 0
O=C(/C=C/c1ccccc1)NC(=S)NNC(=O)c1cnccn1 | 0 | 0 | 40.7 | 0 | 0
CC(C)(C)[S@@](=O)N1Cc2cc(C(=O)NC3CCCC3)nc(-c3cccc(Br)c3)c2[C@H]1CCO | - | - | - | - | 0
COC(=O)c1nn(-c2ccc3c(c2)CCN3C(C)=O)cc1O | 0 | 195.1 | 0 | 0 | -
Cc1ccc(C)n1-c1ccc(C(=O)NCc2cccnc2)cc1 | - | 31 | 0 | 0 | -
O=c1[nH]c(=S)n(-c2cccc(Cl)c2)c(O)c1/C=N/N1CCOCC1 | 0 | 0 | 35 | 0 | 0
C[C@H]1CN([C@@H](C)CO)C(=O)c2cc(C#CC(C)(C)O)cnc2O[C@H]1CN(C)C(=O)CN(C)C | - | - | - | - | 0
COCC(=O)Nc1ccc2c(c1)[C@H]1C[C@@H](CC(=O)NCc3ccccc3)O[C@@H](CO)[C@H]1O2 | - | - | - | - | 0
CN(C)S(=O)(=O)c1ccc(C(=O)Nc2nnc(SCC(=O)NCC3CCCO3)s2)cc1 (stereo unspecified) | 0 | 0 | 35.0 | 0 | 0
CCC(=O)Nc1nc2ccc([N+](=O)[O-])cc2s1 | 0 | 0 | 31 | 0 | 0
CCOc1cccc(/C=C/c2cc(C(=O)O)c3ccccc3n2)c1OC | - | 0 | 48 | 0 | 0
COc1ccc(C#Cc2ccc3c(c2)O[C@@H](CN(C)C(=O)Nc2cccc(OC)c2)[C@@H](C)CN([C@@H](C)CO)S3(=O)=O)cc1 | - | - | - | - | 0
O=C(C[C@H]1C=C[C@H](NC(=O)C2CCC2)[C@H](CO)O1)NC1CCC1 | - | - | - | - | 0
O=C(N/N=C/c1ccncc1)c1cccs1 | - | 0 | 0 | 0 | -
CCOC(=O)c1sc(C)c2c1NC1(CCCCCC1)NC2=O | 0 | 0 | 0 | 0 | -
COc1cc(OC)c(/C=N/NC(N)=S)cc1Br | 0 | 0 | 34.7 | 0 | 0
CC(Oc1ccc2c3c(c(=O)oc2c1)CCC3)C(=O)NCc1cccnc1 (stereo unspecified) | 0 | 0 | 0 | 0 | 0
SMILES | PrPC TRFRET | Mtb FBA inh | GDH-TPI inh | Yp Topo-I inh | TcdB GH inh
Clc1ccc(COC(Cn2ccnc2)c2ccc(Cl)cc2Cl)c(Cl)c1 (stereo unspecified) | 0 | 0 | 0 | 59.6! | 0
COc1ccc(C(=O)c2ccc(OC)c(OC)c2)cc1OC | 0 | 0 | 0 | 0 | -
COc1cc(OC)c2ccc(=O)oc2c1 | 0 | + | 0 | 0 | 0
CN(CCN1CCOCC1)C(=O)CC1C(=O)NCCN1Cc1ccccc1C(F)(F)F (stereo unspecified) | 0 | 0 | 0 | 0 | 19.1
CCCC#Cc1ccc([C@@H]2[C@H](C#N)N(C(=O)CN3CCOCC3)[C@H]2CO)cc1 | - | - | - | - | 0
CCn1c(=O)c(-c2ccccc2)c(O)c2ccccc21 | 0 | 0 | 0 | 0 | -
C=CCC1S/C(=N/N=C/c2cccs2)NC1=O (stereo unspecified) | 0 | 0 | 53.5 | 0 | 0
C[C@@H]1CN([C@H](C)CO)C(=O)c2cc(NC(=O)C3CCCCC3)ccc2O[C@H]1CN(C)Cc1ccncc1 | - | - | - | - | 0
CC1(C)CC(=O)C=C(Nc2cccc(F)c2)C1 | 0 | 0 | 0 | 0 | 0
C[C@H]1CN([C@@H](C)CO)C(=O)c2cc(NC(=O)Cc3ccccc3)ccc2O[C@H]1CN(C)S(=O)(=O)c1ccc(Cl)cc1 | - | - | - | - | 0
C[C@@H]1CN([C@@H](C)CO)C(=O)c2cccc(NC(=O)CCCCCC(=O)Nc3ccccc3N)c2O[C@@H]1CN(C)C(=O)Nc1ccc2c(c1)OCO2 | - | - | - | - | 0
O=C(C[C@H]1CC[C@@H]2[C@H](COC[C@@H](O)CN2C(=O)c2ccccn2)O1)NC1CCC1 | - | - | - | - | 15
O=C(N/N=C/c1ccc([N+](=O)[O-])o1)c1ccncc1 | 0 | 0 | 0 | 0 | 0
O=C(O)c1ccc(N/N=C/c2ccc(OC(=O)c3cccc(Cl)c3)cc2)cc1 | 0 | 0 | 31 | 0 | 0
CO[C@H]1CN(C)C(=O)c2ccc(NC(=O)C3CC3)cc2OC[C@@H](C)N(C(=O)C2CCOCC2)C[C@@H]1C | - | - | - | - | 0
C[C@@H]1CN([C@@H](C)CO)C(=O)c2cc(-c3cccc(C#N)c3)cnc2O[C@@H]1CN(C)Cc1ccc(F)cc1 | - | - | - | - | 0
O=S(=O)(Oc1ccccc1/C=N/n1cnnc1)c1ccccc1 | 0 | 0 | 0 | 0 | 19.9
O=S(=O)(Nc1nc2ccccc2nc1NCc1ccco1)c1ccc(F)cc1 | 0 | 0 | 34 | 0 | 0
CN(C)c1ccc(/C=C/c2nnnn2-c2ccccc2)cc1 | 0 | 0 | 40.7 | 0 | -
CCn1c2ccccc2c2cc(C=NNC(=O)c3ccoc3C)ccc21 | 0 | - | - | - | -
CN1C(=O)c2cc(NC(=O)Cc3ccccc3)ccc2OC[C@H]2O[C@@H](CC(=O)NCC3CC3)CC[C@H]21 | - | - | - | - | 0
Cc1cc(-c2ccc(NS(=O)(=O)c3ccccc3)c(C)c2)ccc1NS(=O)(=O)c1ccccc1 | 0 | 0 | 0 | 0 | 11.9
O=C(C1CC1)N1CCCCN2[C@H](CO)[C@@H](c3ccc(C#CC4(O)CCCC4)cc3)[C@H]2C1 | - | - | - | - | 0
CC(C)N(C(=O)[C@H]1C[C@H](CC(=O)NCCc2ccccn2)C(=O)N2CCc3c([nH]c4cc(-c5ccco5)ccc34)[C@]12C)C(C)C | 0 | 0 | 0 | 0 | 0
COc1cc(/C=N\Nc2nc3ccccc3[nH]2)cc(OC)c1OC | 0 | 0 | 35.6 | 0 | -
C[C@@H]1CN([C@H](C)CO)C(=O)c2cc(NC(=O)C3CC3)ccc2O[C@H]1CN(C)S(=O)(=O)c1cn(C)cn1 | - | - | - | - | 0
CCC(=O)N(C)C[C@@H]1Oc2ncc(-c3ccc(C#N)cc3)cc2C(=O)N([C@H](C)CO)C[C@@H]1C | - | - | - | - | 0
Cc1cccc(N=NC(=S)NNc2cccc(C)c2)c1 | 0 | + | 0 | 0 | 0
O=C(N/N=C/c1ccc(O)c([N+](=O)[O-])c1)c1ccncc1 | 0 | 0 | 0 | 0 | 0
